Luc counter: Counterscreen for Luciferase (Kinase-Glo TM) Inhibition | AID 1379, 2008 | Potency, µM (titrated, usually from 38.3 µM), actives largely listed as inhibitors | Kinase-Glo luciferase, ATP luminescence, 8 min | Luciferin 4-monooxygenase (Photuris pensylvanica), Q27757 | 200,000 compounds, 0.28% hits; note: nearly all actives have a fitted effect of over 60% in size
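Inhibition of Kinase-Glo luciferase light generation was assessed at 10 uM ATP in pH 7.2 imidazole buffer, with luminescence measured after eight minutes at ambient temperature.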
Tb PFK inh-1: qHTS Assay to Find Inhibitors of T. brucei phosphofructokinase; T. brucei PFK, ADP-Glo luminescence; Potency, µM (top dose mostly 57.5 µM), hits mostly inhibitors; 330,000 compounds, 0.17% hits; AID 485367, 2010; note: nearly all actives have a fitted effect of over 60% in size
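PFK 1.25 nM, F6P 0.5 mM, ATP 0.1 mM, 0.1 M TEA pH 8.0, 5 mM MgCl2, 0.01% Tween20, 0.1% BSA; 45 min RT. ADP-Glo readout. qHTS titration up to 57 uM; curves fitted, compounds curve-classed.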
Rango complex inh: qHTS Assay for Inhibitors of Rango (Ran-regulated importin-beta cargo) - Importin beta complex formation; Rango CFP/YFP FRET sensor + importin beta, 45 min; Potency, µM (titrated, usually from 92.2 µM); 340,000 compounds, 0.031% hits; AID 540263, 2011; calls by dose curve; note: nearly all actives have a fitted effect of over 15% in size
Target sequence (Q14974 whole entry, looked up): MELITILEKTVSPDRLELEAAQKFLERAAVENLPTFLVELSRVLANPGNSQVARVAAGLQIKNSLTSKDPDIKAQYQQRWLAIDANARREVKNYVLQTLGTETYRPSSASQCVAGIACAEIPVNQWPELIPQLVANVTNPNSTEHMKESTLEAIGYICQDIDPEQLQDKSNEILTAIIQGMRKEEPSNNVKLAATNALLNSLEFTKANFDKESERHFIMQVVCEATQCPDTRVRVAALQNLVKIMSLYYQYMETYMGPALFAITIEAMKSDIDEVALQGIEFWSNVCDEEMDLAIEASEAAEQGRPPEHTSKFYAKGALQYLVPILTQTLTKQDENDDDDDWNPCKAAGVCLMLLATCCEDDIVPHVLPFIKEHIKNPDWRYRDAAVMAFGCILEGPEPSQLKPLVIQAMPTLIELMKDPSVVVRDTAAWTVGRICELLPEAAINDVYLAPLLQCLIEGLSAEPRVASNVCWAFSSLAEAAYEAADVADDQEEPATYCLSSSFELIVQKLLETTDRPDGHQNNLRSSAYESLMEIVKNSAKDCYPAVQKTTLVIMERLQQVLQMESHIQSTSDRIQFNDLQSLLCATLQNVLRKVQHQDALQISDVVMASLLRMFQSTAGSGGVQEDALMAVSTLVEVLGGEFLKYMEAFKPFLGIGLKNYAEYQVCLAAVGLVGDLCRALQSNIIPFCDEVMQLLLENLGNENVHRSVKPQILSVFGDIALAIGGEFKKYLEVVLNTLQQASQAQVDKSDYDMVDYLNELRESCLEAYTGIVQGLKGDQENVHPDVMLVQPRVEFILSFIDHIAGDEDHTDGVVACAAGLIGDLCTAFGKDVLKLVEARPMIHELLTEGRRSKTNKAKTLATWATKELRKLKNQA
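Inhibition scored from the CFP 486 nm/YFP 530 nm FRET ratio 45 min after adding 0.125 microM importin beta to 50 nM Rango biosensor preincubated 5 min with compound (room temperature, PBS with DTT, Tween-20, BSA). No-importin wells as positive control.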
Rango release inh: qHTS Assay for Inhibitors of RanGTP induced Rango (Ran-regulated importin-beta cargo) - Importin beta complex dissociation | Biochemical FRET Rango-importin beta, RanGTP-induced dissociation | Potency, µM (doses to about 46.1 µM) | 340,000 compounds, 0.071% hits; calls by dose curve; note: nearly all actives have a fitted effect of over 45% in size
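Rango/importin beta premix (0.1/0.25 uM final), PBS + 1 mM DTT + 0.02% Tween-20 + 0.1% BSA; cpd 5 min RT; FRET pre-read; + RanGTP-RCC1 (0.6 uM Ran, 2 mM GTP, 0.2 uM RCC1); 45 min RT; FRET post-read, ex 430, em 486/530 nm.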
Lamin A splicing: qHTS Assay for Modulators of Lamin A Splicing | HeLa LMNA splicing GFP/RFP minigene ratio, 48 h | Potency, µM (doses to about 46.1 µM), hits mostly inhibitors | 200,000 compounds, 0.01% hits | AID 1487, 2009; active = well fitted inhibition curve with a large enough effect in the signal ratio, with a control signal flat, not every such curve was filed as active; inconclusive = small, poorly fitted or top-dose-only effect, or effect the other way, or a change in a side signal; the % refers to the signal ratio
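S3 HeLa cells stably expressing lamin A-EGFP splicing minigene plus DsRed2, 600 cells/well, 48 h compound exposure at 37C. Laser-scanning cytometry; analysed as GFP (500-530 nm)/RFP (575-640 nm) total intensity ratio; 0.5% DMSO vehicle.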
BCR signal inh: qHTS Assay to Find Inhibitors of Chronic Active B-Cell Receptor Signaling | Potency, µM (doses to about 46.1 µM), hits mostly inhibitors | ABC-DLBCL IkBa-CBG/CBR reporter, luminescence ratio, 4 h | 340,000 compounds, 0.05% hits; active = well fitted inhibition curve with a large enough effect in the signal ratio, with a control signal flat, not every such curve was filed as active; inconclusive = small, poorly fitted or top-dose-only effect, or effect the other way, or a change in a side signal; the % refers to the signal ratio
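TMD8 human ABC-DLBCL cells with doxycycline-inducible IκBα–green luciferase fusion and unfused red luciferase, in 0.5% FBS medium; compounds up to 46 uM, 4 h at 37C. Green/red luminescence ratio, filter-overlap corrected, fitted to concentration-response curves.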
Tb PFK KinaseGlo: Tb PFK orthogonal confirmatory assay using ATP depletion (Kinase-Glo Plus) as an alternative measure of Tb PFK activity: Hit Validation | shares compounds with Tb PFK inh-1 | Tb PFK enzyme, ATP depletion, Kinase-Glo Plus luminescence | Potency, µM (titrated, usually from 57.5 µM) | 1,100 compounds, 47% hits | AID 504636, 2011; calls by dose curve; note: nearly all actives have a fitted effect of over 60% in size
Tb PFK inh-2: Inhibitors of T. brucei phosphofructokinase: Hit Validation; shares compounds with Tb PFK inh-1; purified T. brucei PFK, ADP-Glo luminescence, 45 min; Potency, µM (highest dose often 57.5 µM), usual class: inhibitors; 1,100 compounds, 41% hits; note: nearly all actives have a fitted effect of over 60% in size
Hits are given with their value; i = inactive; ? = inconclusive; nt = not tested or not shown. Only some compounds are listed: those with a hit (about 0.44% of all), similar ones and a draw of the others. Unless noted, calls come from the whole dose curve; as a rule, active = well fitted curve in the direction sought with a large enough effect; inconclusive = small, poorly fitted or top-dose-only effect, or another doubt; inactive = no such curve, though single readings can be large; an effect the other way counts as inactive or inconclusive.

SMILES	Luc counter	Tb PFK inh-1	Rango complex inh	Rango release inh	Lamin A splicing	BCR signal inh	Tb PFK KinaseGlo	Tb PFK inh-2
Cc1ccc(-c2c[n+](Cc3ccc(Cl)c(Cl)c3)c3n2CCC3)cc1	i	6µM	i	i	?	?	4.8µM	13µM
CC1(C)CC(=O)C2=C(C1)OC1=C(C(=O)CC(C)(C)C1)C2c1ccc(O)cc1O	i	?	?	?	?	?	1.7µM	1.3µM
CCCCn1c(=O)c(C(=O)NCc2ccncc2)c(O)c2ccccc21	i	i	i	i	?	?	nt	nt
Fc1cccc(-c2csc(-c3ccno3)n2)c1	nt	?	i	i	nt	i	?	?
COc1cccc(NC(=S)Nc2ccc(O)cc2)c1	nt	?	i	i	nt	i	?	i
CCN(CC)CCOC(=O)c1ccc(N=Cc2c(O)[nH]c(=O)[nH]c2=O)cc1	i	i	i	i	i	?	nt	nt
COc1ccc2c(c1OC)C(=O)OC2c1c(O)n(Cc2ccc(F)cc2)c(=O)[nH]c1=O (centres undefined)	i	i	i	i	i	?	nt	nt
COc1ccc(C(=O)CSC#N)cc1OC	i	?	i	i	i	?	4.8µM	12µM
NC(=S)NNc1ccc(Cl)c(Cl)c1	nt	19µM	i	?	nt	i	4.8µM	12µM
O=C(/C=C/c1ccc(S(=O)(=O)NCc2ccco2)cc1)NCc1cccc(Cl)c1	i	27µM	i	i	i	i	21µM	27µM
COC1=CCC2([N+](=O)[O-])CN(C)CC1([N+](=O)[O-])C2 (centres undefined)	i	i	i	i	i	i	nt	nt
Cc1cc(C)n2c(=S)[nH]nc2n1	i	?	i	i	i	i	27µM	?
O=C(CNC(=O)c1cccc(Cl)c1)Nc1ccc(Br)cc1C(=O)c1ccccc1	i	i	i	i	?	?	nt	nt
O=C(NCCCN1CCOCC1)c1sc2cc([N+](=O)[O-])ccc2c1Cl	i	11µM	?	i	i	i	3.4µM	4.3µM
Cc1ccc(NC(=S)Nc2ccc(Cl)c(Cl)c2)c(OC(F)F)c1	i	5.4µM	i	i	?	i	?	?
CCOP(=O)(OCC)C(Nc1ccc(F)cc1)c1ccccc1 (centres undefined)	nt	i	?	i	nt	i	nt	nt
CCN(CC)CCOC(=O)c1ccc(N/C=C(/C#N)c2nc(-c3cc4ccccc4oc3=O)cs2)cc1	nt	?	i	i	nt	i	i	?
COC(=O)c1ccc(NC(=O)CSc2nc3ccc(N4C(=O)C5C6C=CC(C6)C5C4=O)cc3s2)cc1 (centres undefined)	i	i	i	i	?	?	nt	nt
C=C(C)C(=O)Nc1cccc(C2=NOC3(C2)C[C@H](C(N)=O)N(C(=O)COc2ccc(Cl)cc2)C3)c1 (some centres undefined)	nt	?	i	i	nt	i	0.54µM	0.67µM
CCC(CC)C1C(C#N)=C(N)Oc2c1c(=O)oc1ccccc21 (centres undefined)	i	i	i	i	?	?	nt	nt
CCOC(=O)Cn1c(=N)n(CCOc2cccc(C)c2)c2ccccc21	i	13µM	i	i	i	i	11µM	13µM
Cc1ccc2c(c1)C1CN(C)CCC1N2C(=O)c1cccnc1Cl (centres undefined)	nt	i	i	i	nt	i	nt	nt
N/C(Cc1ccc(Cl)c(Cl)c1)=N\OC(=O)c1cccs1	i	?	i	i	?	i	11µM	?
COc1ccc(C(CNC(=O)Cc2ccc(Cl)c(Cl)c2)N(C)C)cc1 (centres undefined)	i	i	i	i	nt	i	nt	nt
CN1CCc2cccc3c2[C@H]1Cc1ccc(O)c(O)c1-3	i	1.9µM	i	i	?	?	2.7µM	6.7µM
SMILES	Luc counter	Tb PFK inh-1	Rango complex inh	Rango release inh	Lamin A splicing	BCR signal inh	Tb PFK KinaseGlo	Tb PFK inh-2
O=C(Nc1ccccc1)N1Cc2ccccc2-n2nncc2C1	nt	nt	i	i	nt	nt	nt	nt
NC(=O)c1cc(S(=O)(=O)N2CCN(c3ccc([N+](=O)[O-])cc3)CC2)cs1	nt	21µM	i	i	nt	i	12µM	27µM
Cc1ccc(NS(=O)(=O)c2cc(NC(=O)c3ccc4c(c3)NC(=O)CS4)ccc2C)c(C)c1	i	21µM	i	i	?	?	15µM	24µM
O=C(NNc1nc2ccccc2s1)Nc1ccc(Cl)c(Cl)c1	nt	?	i	i	nt	?	?	i
O=C(Nc1nc2ccccc2s1)c1cccn(Cc2ccccc2)c1=O	nt	nt	nt	nt	?	i	nt	nt
Cc1cnc(NC(=O)CN2CCN(c3ccccn3)CC2)s1	i	i	i	i	?	?	nt	nt
CN1C(=O)C(=Cc2coc3ccccc3c2=O)C(=O)N(C)C1=O	nt	i	i	i	nt	i	nt	nt
Cc1ccc(S(=O)(=O)Oc2ccccc2C=C2C(=O)N(C)C(=O)N(C)C2=O)cc1	nt	i	?	i	nt	i	nt	nt
CNCC[C@H](Oc1cccc2ccccc12)c1cccs1	nt	i	i	i	i	?	nt	nt
Cc1cc(C)c(S(=O)(=O)NCC2CCC(C(=O)N3CCC4(CC3)OCCO4)CC2)c(C)c1 (centres undefined)	i	i	i	i	i	i	nt	nt
Nc1c(/C=C2/C=CC(=O)C(O)=C2)c(=O)nc2sc(CC(=O)N3CCCCC3)nn12	nt	19µM	i	?	nt	i	2.7µM	3.8µM
CCOP(=O)(OCC)C(NC(=O)Nc1ccc(C)c(Cl)c1)c1ccccc1 (centres undefined)	i	i	i	i	?	i	nt	nt
Cc1nc(SCC(=O)N2CCOCC2)c2c(=O)n(C)c(=O)n(C)c2n1	nt	24µM	i	i	nt	i	i	i
COc1ccc(C(=O)C2CCCN(C3CSCCSC3)C2)c(OC)c1 (centres undefined)	i	i	i	i	i	i	nt	nt
CCS(=O)(=O)N1Cc2ccccc2CC1C(=O)NCC12CC3CC(CC(C3)C1)C2 (centres undefined)	i	i	i	?	i	?	nt	nt
O=C(NCc1cccnc1)Nc1ccccc1Cl	nt	i	i	i	nt	i	nt	nt
N#CCSc1nnc(CNc2cccc(Cl)c2)o1	i	24µM	i	i	i	i	13µM	21µM
CCOP(=O)(Nc1ccc2oc(=O)c3ccccc3c2c1)OCC	nt	?	i	i	nt	i	i	i
O=c1c(O)cccc2cc(O)c(O)c(O)c12	i	6.7µM	?	i	i	i	0.43µM	0.48µM
CN1CC(C(=O)c2ccccc2)C(c2ccccc2)C1 (centres undefined)	nt	i	i	i	nt	i	nt	nt

Source: PubChem BioAssay (National Center for Advancing Translational Sciences (NCATS))
